According to PubChem BioAssay (EPA / NIEHS):
“And” between values parts separate entries of the source, which are not always exact repeats. Equal values may be shown once. Some structures have more than one record in an assay (separate samples or runs), and their calls can disagree. The source made the active and inactive calls. The calls were made as follows: active = hit-call score of the fitted dose curve at least 0.9, where 1 is the maximum; inactive = score below 0.9.

How the values were obtained:
[1] = ATG_DR4_LXR_CIS: Attagene CIS-FACTORIAL HepG2 Assay for human Liver X Receptor (LXR), DR4 submotif (AID 2282929); conditions: HepG2 Attagene DR4 cis-reporter, mRNA transcription; AC50: actives raise or lower the signal unless noted; outcome: actives raise or lower the signal unless noted
Method in brief: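 Measures endogenous transcription factor activity via a DR4-driven reporter transcript in human HepG2 cells. Compounds incubated 24 h; mRNA quantified by RT-PCR and capillary electrophoresis, analysed as gain or loss of signal versus DMSO.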

[2] = ATG_AP_2_CIS: Attagene CIS-FACTORIAL HepG2 Assay for human Activator Protein 2 (AP-2) (AID 2282932); conditions: HepG2 AP-2 cis-reporter, Attagene transcription factor profiling; AC50: actives raise or lower the signal unless noted; outcome: actives raise or lower the signal unless noted
Method in brief: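 Endogenous transcription factor activity is reported through transfected multiplex reporter constructs in HepG2, after 24 h of compound exposure. Transcripts were quantified by RT-PCR and capillary electrophoresis of fluorescent fragments. Bidirectional fit against DMSO.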

[3] = ATG_BRE_CIS: Attagene CIS-FACTORIAL HepG2 Assay for human Bone Morphogenetic Protein (BMP) Response Element (BRE) (AID 2282933); conditions: HepG2 BMP response element reporter, Attagene transcription factor profiling; actives raise or lower the signal
Method in brief: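 Multiplexed cis-reporter assay, HepG2, 24 h exposure. mRNA from reporter units quantified via RT-PCR/CE; DMSO baseline; bidirectional curve fit.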

[4] = biological target: Retinoic acid receptor alpha (Homo sapiens) (UniProt P10276); assay: ATG_DR5_RAR_CIS: Attagene CIS-FACTORIAL HepG2 Assay for human Retinoic Acid Receptor Alpha (RARE), DR5 submotif (AID 2282934); conditions: HepG2 Attagene cis-factorial RARE DR5 reporter, mRNA; actives raise or lower the signal
Method in brief: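 Transient MRTU transfection of HepG2; 24 h compound treatment; TriZol RNA, oligo(dT) RT, PCR, FAM labelling, capillary electrophoresis. Bidirectional fit vs DMSO. Endogenous TF activity at DR5 RARE.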

[5] = biological target: Transcription factor E2F1 (Homo sapiens) (UniProt Q01094); assay: ATG_E2F_CIS: Attagene CIS-FACTORIAL HepG2 Assay for human E2F Transcription Factor 1 (AID 2282935); conditions: HepG2 Attagene cis-reporter, E2F reporter RNA transcripts; actives raise or lower the signal
Method in brief: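 Gain or loss of reporter transcript, fitted against DMSO, reflects E2F1-driven transcription. Transiently transfected HepG2 dosed 24 h before RNA isolation. Quantified by fluorescent RT-PCR products separated by capillary electrophoresis.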

[6] = ATG_E_Box_CIS: Attagene CIS-FACTORIAL HepG2 Assay for human Enhancer Box (E-box) (AID 2282936); conditions: HepG2 E-box cis-reporter transcription, actives raise or lower the signal
Method in brief: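 E-box-driven reporter transcripts measured in transiently transfected HepG2 after 24 h exposure: RNA reverse-transcribed, PCR-amplified, fluorescently labelled, digested and resolved by capillary electrophoresis. Gain or loss relative to DMSO.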

[7] = ATG_M_61_CIS: Attagene CIS-FACTORIAL HepG2 Assay for M61 Transcription Factor (Internal Marker) (AID 2282937); conditions: HepG2 Attagene CIS-FACTORIAL M61 internal marker reporter; actives raise or lower the signal
Method in brief: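 Fluorescence from labelled cDNA fragments, separated by capillary electrophoresis, quantifies reporter induction. HepG2 cells bearing transiently transfected cis-promoter MRTUs were incubated with test chemical for 24 h; DMSO defined baseline for gain/loss fitting.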

[8] = ATG_M_19_CIS: Attagene CIS-FACTORIAL HepG2 Assay for M19 Transcription Factor (Internal Marker) (AID 2282939); conditions: HepG2 Attagene CIS-FACTORIAL M19 internal marker reporter; actives raise or lower the signal
Method in brief: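 Signals come from fluorescence of labelled reporter-specific PCR fragments resolved by capillary electrophoresis, following 24 h treatment of HepG2 cells transfected with cis-promoter reporter units; activity was fitted in both directions relative to DMSO.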

[9] = biological target: Hepatocyte nuclear factor 3-beta (Homo sapiens) (UniProt Q9Y261); assay: ATG_FoxA2_CIS: Attagene CIS-FACTORIAL HepG2 Assay for human Forkhead box A2 (FOXA2) (AID 2282942); conditions: HepG2 cis-reporter transcription factor activity, 24 h; actives raise or lower the signal
Method in brief: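 In transiently transfected human HepG2 cells, promoter-driven reporter mRNA levels after 24 h chemical exposure are determined via RT-PCR with capillary electrophoresis. DMSO serves as baseline for bidirectional fitting.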

[10] = ATG_GLI_CIS: Attagene CIS-FACTORIAL HepG2 Assay for human Zinc Finger Protein GLI1 (AID 2282945); conditions: HepG2, Attagene cis-factorial reporter mRNA, GLI element; actives raise or lower the signal
Method in brief: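 Bidirectional curve fits relative to DMSO, using reporter mRNA levels from RT-PCR plus capillary electrophoresis. Cells were HepG2 transiently carrying cis-regulated reporter constructs, harvested 24 h after dosing.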

[11] = ATG_GRE_CIS: Attagene CIS-FACTORIAL HepG2 Assay for human Glucocorticoid Response Elements (GRE) (AID 2282947); conditions: HepG2 GRE cis-reporter, Attagene multiplex mRNA; AC50: actives raise or lower the signal unless noted; outcome: actives raise or lower the signal unless noted
Method in brief: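 Reporter transcripts read by RT-PCR with capillary electrophoresis fluorescence after a 24 h chemical exposure of HepG2 cells transiently transfected with multiple cis-element reporter units. Gain or loss fitted against DMSO.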

[12] = ATG_ISRE_CIS: Attagene CIS-FACTORIAL HepG2 Assay for human Interferon Regulatory Factor 1 (IRF1) binding to an Interferon-Stimulated Response Element (ISRE) (AID 2282948); conditions: HepG2 ISRE cis-reporter (Attagene), mRNA transcription readout; actives raise or lower the signal
Method in brief: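 Uses HepG2 liver cells transfected with cis-regulated reporters and measures mRNA 24 h post-dosing through RT-PCR, primer-extension labelling and capillary electrophoresis, with DMSO as negative control.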

[13] = biological target: Aryl hydrocarbon receptor (Homo sapiens) (UniProt P35869); assay: ATG_Ahr_CIS: Attagene CIS-FACTORIAL HepG2 Assay for human Aryl Hydrocarbon Receptor (Ahr) (AID 2282930); conditions: HepG2 AhR cis-factorial reporter transcription; actives raise or lower the signal
Method in brief: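 Transient MRTU transfection of HepG2 → 24 h compound exposure → total RNA, oligo(dT) RT → PCR, 6-FAM extension, HpaI cut → CE fluorescence. DMSO = baseline; bidirectional curve fit.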

[14] = ATG_AP_1_CIS: Attagene CIS-FACTORIAL HepG2 Assay for human Activator Protein 1 (AP-1) (AID 2282931); conditions: HepG2 Attagene cis-factorial AP-1 reporter mRNA; actives raise or lower the signal
Method in brief: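 Bidirectional concentration-response fitting against DMSO controls. Underlying signal: reporter mRNA from cis-promoter constructs in transiently transfected HepG2, measured after 24 h by RT-PCR and capillary electrophoresis.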

[15] = ATG_EGR_CIS: Attagene CIS-FACTORIAL HepG2 Assay for human Early Growth Response 1 (EGR1) (AID 2282938); conditions: HepG2 Attagene CIS-FACTORIAL EGR reporter mRNA; actives raise or lower the signal
Method in brief: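 Cell-based multiplex transcription assay: HepG2 carrying transfected cis-element reporter units, 24 h chemical treatment. Fluorescence from capillary electrophoresis of RT-PCR products gives mRNA levels; fitting is bidirectional relative to DMSO.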

[16] = ATG_ERE_CIS: Attagene CIS-FACTORIAL HepG2 Assay for Estrogen Response Element (ERE) (AID 2282940); conditions: HepG2 ERE cis-reporter, Attagene RNA transcript; actives raise or lower the signal
Method in brief: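 Fluorescence of capillary-separated, FAM-labelled reporter cDNA fragments indicates reporter mRNA levels in HepG2 cells exposed to chemicals for 24 h. Transient transfection with cis-regulated units; data fitted in both directions against DMSO.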

[17] = ATG_Ets_CIS: Attagene CIS-FACTORIAL HepG2 Assay for human Erythroblast Transformation Specific (ETS) (AID 2282941); conditions: HepG2 ETS cis-reporter transcription; AC50: actives raise or lower the signal unless noted; outcome: actives raise or lower the signal unless noted
Method in brief: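 Bidirectional fit versus DMSO of reporter mRNA signal, detected by RT-PCR and capillary electrophoresis in HepG2 cells transiently transfected with cis-element reporters and dosed 24 h.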

[18] = ATG_FoxO_CIS: Attagene CIS-FACTORIAL HepG2 Assay for human Forkhead box O (FoxO) (AID 2282943); conditions: HepG2 Attagene cis-reporter, FoxO element, mRNA; actives raise or lower the signal
Method in brief: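 HepG2, transient MRTU transfection (cis element, endogenous TFs). Dose 24 h. TriZol RNA → oligo(dT) RT → PCR → 6-FAM primer extension → HpaI cut → CE. Gain/loss vs DMSO.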

[19] = ATG_GATA_CIS: Attagene CIS-FACTORIAL HepG2 Assay for human GATA Binding Protein (AID 2282944); conditions: HepG2 GATA cis-element reporter, Attagene multiplex mRNA; actives raise or lower the signal
Method in brief: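 After transfecting HepG2 cells with multiple cis-regulated reporter units, chemicals are dosed for 24 h; isolated RNA undergoes RT-PCR and fluorescent labeling before capillary electrophoresis, with activity expressed against DMSO.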

[20] = biological target: Bile acid receptor (Homo sapiens) (UniProt Q96RI1); assay: ATG_IR1_CIS: Attagene CIS-FACTORIAL HepG2 Assay for human Nuclear Receptor Subfamily 1 Group H Member 4 (NR1H4), IR1 submotif (AID 2282946); conditions: IR1 reporter transcription, actives raise or lower the signal
Method in brief: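 HepG2 cells transiently transfected with multiplexed cis-element reporter units read endogenous transcription factor activity. After 24 h compound exposure, reporter mRNA was quantified by RT-PCR, fluorescent labelling, HpaI digestion and capillary electrophoresis; bidirectional fitting versus DMSO baseline.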

Measured: AC50

Retinoic acid receptor alpha (Homo sapiens), sequence (P10276 whole entry, looked up): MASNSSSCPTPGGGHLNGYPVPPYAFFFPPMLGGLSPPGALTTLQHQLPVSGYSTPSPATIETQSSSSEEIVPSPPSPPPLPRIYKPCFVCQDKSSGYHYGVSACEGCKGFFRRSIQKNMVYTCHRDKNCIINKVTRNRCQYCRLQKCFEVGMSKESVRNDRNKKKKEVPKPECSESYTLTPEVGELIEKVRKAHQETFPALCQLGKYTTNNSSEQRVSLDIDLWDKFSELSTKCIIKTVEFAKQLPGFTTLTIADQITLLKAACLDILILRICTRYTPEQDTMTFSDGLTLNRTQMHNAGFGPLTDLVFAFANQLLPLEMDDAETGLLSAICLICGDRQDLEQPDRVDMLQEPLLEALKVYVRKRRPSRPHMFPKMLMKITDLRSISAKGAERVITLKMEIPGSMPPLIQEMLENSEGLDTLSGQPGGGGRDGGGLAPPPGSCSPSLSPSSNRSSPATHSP
Aryl hydrocarbon receptor (Homo sapiens), sequence (P35869 whole entry, looked up): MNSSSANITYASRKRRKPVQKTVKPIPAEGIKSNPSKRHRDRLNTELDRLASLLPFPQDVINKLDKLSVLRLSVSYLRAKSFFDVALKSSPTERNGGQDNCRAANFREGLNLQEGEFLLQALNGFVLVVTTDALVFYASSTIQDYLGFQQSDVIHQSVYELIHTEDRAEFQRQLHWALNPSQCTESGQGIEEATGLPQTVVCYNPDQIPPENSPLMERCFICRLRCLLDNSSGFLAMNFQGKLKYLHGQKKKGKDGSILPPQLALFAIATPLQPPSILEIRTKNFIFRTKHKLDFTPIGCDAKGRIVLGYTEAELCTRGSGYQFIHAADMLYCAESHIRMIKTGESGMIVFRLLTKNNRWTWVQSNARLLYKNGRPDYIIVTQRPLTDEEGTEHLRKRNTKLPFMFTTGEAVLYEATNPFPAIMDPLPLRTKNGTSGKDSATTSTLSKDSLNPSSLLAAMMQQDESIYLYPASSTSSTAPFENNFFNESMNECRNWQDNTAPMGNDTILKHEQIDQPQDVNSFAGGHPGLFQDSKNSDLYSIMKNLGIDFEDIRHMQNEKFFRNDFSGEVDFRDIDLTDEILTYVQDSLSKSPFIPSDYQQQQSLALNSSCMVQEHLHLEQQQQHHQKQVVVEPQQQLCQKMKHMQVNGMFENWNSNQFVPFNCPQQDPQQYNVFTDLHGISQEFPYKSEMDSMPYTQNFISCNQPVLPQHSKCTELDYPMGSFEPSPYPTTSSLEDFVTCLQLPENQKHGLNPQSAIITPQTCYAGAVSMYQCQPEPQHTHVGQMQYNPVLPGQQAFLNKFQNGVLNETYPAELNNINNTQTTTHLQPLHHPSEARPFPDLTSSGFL
Bile acid receptor (Homo sapiens), sequence (Q96RI1 whole entry, looked up): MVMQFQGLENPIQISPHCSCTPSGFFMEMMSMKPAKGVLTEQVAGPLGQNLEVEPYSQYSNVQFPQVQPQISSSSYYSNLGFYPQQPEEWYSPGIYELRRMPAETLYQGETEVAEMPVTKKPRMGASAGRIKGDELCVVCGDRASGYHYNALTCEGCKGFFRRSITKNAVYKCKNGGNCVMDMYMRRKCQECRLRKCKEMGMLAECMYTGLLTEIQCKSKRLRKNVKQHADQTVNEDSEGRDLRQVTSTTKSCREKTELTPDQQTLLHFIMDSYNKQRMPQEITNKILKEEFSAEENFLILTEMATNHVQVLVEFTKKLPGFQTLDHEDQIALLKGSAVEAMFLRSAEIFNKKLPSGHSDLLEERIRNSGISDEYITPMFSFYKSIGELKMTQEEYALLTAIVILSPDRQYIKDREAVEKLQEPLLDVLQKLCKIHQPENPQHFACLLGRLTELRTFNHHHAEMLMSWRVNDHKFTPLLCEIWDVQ
Hepatocyte nuclear factor 3-beta (Homo sapiens), sequence (Q9Y261 whole entry, looked up): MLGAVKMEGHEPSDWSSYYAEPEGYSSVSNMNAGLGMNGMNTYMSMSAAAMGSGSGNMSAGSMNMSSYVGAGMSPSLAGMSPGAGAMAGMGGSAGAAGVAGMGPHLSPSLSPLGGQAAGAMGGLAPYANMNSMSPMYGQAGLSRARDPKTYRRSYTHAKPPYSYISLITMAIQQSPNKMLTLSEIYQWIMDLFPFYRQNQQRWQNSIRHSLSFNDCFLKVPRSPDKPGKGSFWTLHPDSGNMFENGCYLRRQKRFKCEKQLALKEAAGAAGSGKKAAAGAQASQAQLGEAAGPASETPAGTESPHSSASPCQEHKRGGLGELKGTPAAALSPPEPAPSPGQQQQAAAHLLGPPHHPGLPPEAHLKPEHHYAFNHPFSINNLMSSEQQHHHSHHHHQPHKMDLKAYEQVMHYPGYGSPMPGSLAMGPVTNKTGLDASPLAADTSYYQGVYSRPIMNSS
Transcription factor E2F1 (Homo sapiens), sequence (Q01094 whole entry, looked up): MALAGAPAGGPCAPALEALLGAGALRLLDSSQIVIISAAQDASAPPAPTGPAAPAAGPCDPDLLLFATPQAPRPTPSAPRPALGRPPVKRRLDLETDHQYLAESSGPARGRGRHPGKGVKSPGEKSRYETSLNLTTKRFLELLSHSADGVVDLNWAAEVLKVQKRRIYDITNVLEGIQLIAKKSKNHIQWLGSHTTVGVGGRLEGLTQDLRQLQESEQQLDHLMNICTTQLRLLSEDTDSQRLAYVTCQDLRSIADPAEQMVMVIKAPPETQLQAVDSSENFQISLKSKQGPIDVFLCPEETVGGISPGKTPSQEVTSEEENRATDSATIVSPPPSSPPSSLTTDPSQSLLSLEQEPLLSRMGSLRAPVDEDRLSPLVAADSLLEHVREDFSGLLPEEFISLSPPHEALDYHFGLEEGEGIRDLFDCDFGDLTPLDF

CC(C)C=O
active: [1] 26.8 µM
inactive: [1] | [2] | [3] | [4] | [5] | [6] | [7] | [8] | [9] | [10] | [11] | [12]

O=C(O)C(F)(F)OC(F)(F)C(F)(F)OC(F)(F)C(F)(F)OC(F)(F)C(F)(F)C(F)(F)C(F)(F)F
inactive: [13] | [14] | [3] | [4] | [5] | [6] | [7] | [8] | [16] | [17] | [9] | [18] | [19] | [10] | [20] | [11]
active: [1] 16.6 µM and 21.7 µM | [2] 93.6 µM and 28.1 µM | [6] 89.1 µM | [15] 19.6 µM and 25.7 µM | [19] 76.5 µM | [12] 24.6 µM and 26 µM

Cc1ccc2ccc3ccc(C)cc3c2c1
active: [13] 50.6 µM
inactive: all other assays above

CN(C)c1ccc(C(=C2C=CC(=[N+](C)C)C=C2)c2ccccc2)cc1
inactive: [13] | [14] | [3] | [5] | [7] | [8] | [17] | [9] | [18] | [19] | [20] | [11]
active: [1] 2.07 µM and 1.26 µM | [14] 0.472 µM | [6] 3.63 µM and 1.85 µM | [17] 10.1 µM | [9] 1.51 µM | [10] 1.42 µM and 1.85 µM | [20] 1.28 µM

COCN(COC)c1nc(N(COC)COC)nc(N(COC)COC)n1
active: [16] 23.7 µM
inactive: all other assays above

Cc1ccccc1OCC(=O)O
active: [9] 26 µM
inactive: all other assays above

NCCN
not listed: [11] | [12] | [20]
inactive: all other assays above

Oc1cc2ccccc2cc1O
active: [13] 21.1 µM | [14] 70.2 µM | [16] 100 µM
inactive: all other assays above

CCCCCCCCCCCC(=O)NCCCN(C)C
active: [3] 17.6 µM | [15] 20.3 µM | [18] 20.3 µM | [19] 17.2 µM | [20] 16.4 µM | [11] 14.9 µM | [12] 16.9 µM
inactive: all other assays above

C=C(c1ccc(C(=O)O)cc1)c1cc2c(cc1C)C(C)(C)CCC2(C)C
active: [1] 2.99 µM | [5] 31 µM | [6] 19 µM | [15] 11.1 µM | [8] 34.1 µM | [16] 0.0545 µM | [10] 28.6 µM | [12] 16.8 µM
inactive: [1] | [13] | [3] | [5] | [6] | [7] | [15] | [8] | [16] | [17] | [9] | [18] | [10] | [11] | [12]

C[C@]12CC[C@@H]3c4ccc(O)cc4CC[C@H]3[C@@H]1C[C@@H](O)[C@@H]2O
active: [1] 26.3 µM
inactive: [1] | [13] | [14] | [3] | [4] | [5] | [6] | [7] | [15] | [8] | [17] | [9] | [18] | [19] | [10] | [11]

CCCCN(C)C
inactive: all assays above

CC1CNCC(C)O1 (stereo unspecified)
inactive: all assays above
